Tg IFNy HTS: T. gondii growth inhibition with IFN-gamma, primary screen, cell-based. 69,000 compounds, 3.8% hits. Toxoplasma gondii growth in IFN-gamma-treated host cells; active compounds read low. activity change, negative = inhibition, % (concentration not given with the values); in the data active means activity change below about -70%, passing the limit was not always enough;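 further: host cells are HeLa cells infected with Toxoplasma gondii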
* = called active by the depositor; i = inactive; ! = not confirmed by another sample. This excerpt belongs to a sample that is enriched for hits.

SMILES | Tg IFNy HTS
O=S(=O)(c1ccccc1)N1CCC2(CC(n3ccnc3)CO2)C1 (stereo unspecified) | 236.0
Nc1nccc2c1ncn2[C@@H]1O[C@H](CO)C(O)C1O (stereo partly specified) | -3.5
CC1CCN(S(=O)(=O)c2ccc3c(c2)CCC(=O)N3CC(=O)NCc2ccc(F)cc2)CC1 | -54.2
Fc1ccc(-c2cn3c(n2)Cc2ccccc2C3)cc1 | i
COc1ccccc1/C=C/CN1CC2CCCN2C[C@H]1C (stereo partly specified) | -79.0*
CCCOc1ccc(CNC(=O)c2nnn(Cc3nc(-c4ccc(C)cc4)oc3C)c2C)cc1 | -21.4
Cc1ncc(C(=O)N2CCCC(CCc3ccc(F)cc3)C2)s1 (stereo unspecified) | -14.3
Cc1cnn(Cc2nc(-c3ccc(NC(=O)c4ccccc4C(F)(F)F)cc3)oc2C)c1 | -87.9*
CC(=O)CC1N(C2CCCCCC2)C(=O)C2N(c3ccccc3C)C(=O)C3CC(=O)OC321 (stereo unspecified) | 99.2
Nc1ccn([C@@H]2O[C@H](CO)[C@@H](O)[C@H]2O)c(=O)n1 | 10.8
COc1ccc(O)c(N)c1 | 35.9
Nc1nc(Cl)nc2c1ncn2[C@H]1C[C@H](O)[C@@H](CO)O1 | -73.3*!
Cc1nc(-c2cc(C(=O)NCCN(C)C)c3ccccn23)cn1-c1nccs1 | 21.4
Cc1ccc(S(=O)(=O)Nc2ccc3c(c2)C(=O)N([C@H](C)CO)C[C@@H](C)[C@H](CN(C)S(=O)(=O)c2cccs2)OCCCC[C@H](C)O3)cc1 | -131.1*
COCC12CCCOC1CCN(c1nncs1)C2 (stereo unspecified) | 6.5
Cc1ccc(C2(CN3CCC(NC(=O)CCc4n[nH]c(=O)[nH]c4=O)CC3)CCCC2)cc1 | 18.3
Cc1cc(NC(=O)c2nnn(Cc3nc(-c4cccc(Cl)c4)oc3C)c2C)ccc1Br | 67.4
Cc1ccc(-c2coc(-c3ccc(NC(=O)NCCc4ccccc4)cc3)n2)c(C)c1 | -39.0
Cc1cc(C)n(Cc2nc(-c3ccc(NC(=O)c4ccc(F)c(F)c4)cc3)oc2C)n1 | 45.3
CN(C)C(=O)N1C[C@@H]2COC[C@@]2(CN2CCOCC2)C1 | -13.7
CC(c1ccc(-c2coc3ccccc3c2=O)cc1)N1CCOCC1 (stereo unspecified) | 110.5
Cc1cc(Br)c2c(c1)c(N=NC(N)=S)c(O)n2C | -30.9
CC(C)C[C@H](NC(=O)[C@H](Cc1ccccc1)NC(=O)c1cnccn1)B(O)O | -80.9*
CC(C)CN1C(=O)CCc2cc(NS(=O)(=O)c3ccc(F)c(F)c3)ccc21 | -63.8
Cc1cc(C(F)(F)F)nc2nc(NC(=O)c3cccs3)ccc12 | -2.9
SMILES | Tg IFNy HTS
COc1ccc(C(=O)O/N=C2/C(=O)N(C)c3ccccc32)cc1 | -100.2*
CC(C)C[C@H](NC(=O)[C@@H](O)[C@H](N)Cc1ccccc1)C(=O)O | 10.1
COc1cc2c(c(OC)c1OC)-c1ccc(OC)c(=O)cc1[C@@H](NC(C)=O)CC2 | -72.4*!
CCCC1(NC(=O)c2cncc(Cl)c2)CC1 | -9.0
COc1ccc(C(=O)Nc2ccc(-c3nc(Cn4nc(C)cc4C)c(C)o3)cc2)cc1 | -91.7*
COc1ccc(-c2nc3c(s2)CN(S(=O)(=O)c2ccccc2C)CC3)cc1 | -114.7*
O=C(c1c(F)cccc1F)N1CCOC(c2ccc(Cl)cc2)C1 (stereo unspecified) | -78.7*
CC(C)c1noc(-c2ccc(NCC3OCCc4ccccc43)nc2)n1 (stereo unspecified) | 7.0
O=C(CN1CCN(S(=O)(=O)N2CCCC2)CC1)NCC1COc2ccccc2O1 (stereo unspecified) | 6.8
O=C(Nc1ccc2c(c1)OCO2)C1CCN(c2nc3ccccc3s2)CC1 | -58.1
CN(C)C1CCOC2(CCN(Cc3ccccc3Cl)CC2)C1 (stereo unspecified) | -4.5
CCc1cccc(NC(=O)c2nc(Nc3ccc(C)cc3)c3ccccc3n2)c1 | 88.1
c1cnc(N2CCCC2c2cncc(-n3ccnc3)n2)nc1 (stereo unspecified) | -3.5
COc1cc(N2CCCC3(CCN(CCN(C)C)C3=O)C2)ncn1 (stereo unspecified) | 9.3
COc1cccc(C2c3ccccc3CCN2CC(=O)Nc2cc(C)on2)c1 (stereo unspecified) | -7.6
CC(=O)Nc1nc(-c2cccnc2)cs1 | -63.4
O=c1cc(O)c2c(=O)n(-c3ccccc3)c(-c3ccccc3)cc2o1 | -99.6*
CCOCc1cnc2n1CCN(C(=O)c1cnc(C)cn1)C2C (stereo unspecified) | -68.7
CCCCC1CCC(c2ccc(/C=C/c3ccccc3)nc2)CC1 (stereo unspecified) | -1.6
O=C(NCc1ccco1)C(Sc1ccccc1)c1ccccc1 (stereo unspecified) | -2.5
Cc1scc(C(=O)O)c1-c1ccccc1 | 15.4
COc1ccccc1NC(=O)CSc1nc2ccccc2n1CC(=O)N1CCOCC1 | 5.9
CCC(C)NC(=O)c1nc(Nc2cccc(C)c2)c2ccccc2n1 (stereo unspecified) | -50.5
Cc1cccc(C)c1NC(=O)C(=O)NCCc1csc(-c2cccc(F)c2)n1 | 25.1
Fc1cccc(-c2nc3c(c(NC4CC4)n2)CNCC3)c1 | -86.1*
SMILES | Tg IFNy HTS
O=C(Cn1ncc2c(N3CCN(c4ccccn4)CC3)ncnc21)NCc1ccco1 | -97.0*
Fc1ccc(CCC2CCCNC2)cc1F (stereo unspecified) | -9.5
O=C(CCn1ccnc1)Nc1ccc2c(c1)OCC(=O)N2 | 24.7
CCCCOC(=O)c1ccc(NC(=O)Nc2ccc(Cl)c(Cl)c2)cc1 | -61.6
Cc1ccc(S(=O)(=O)N2CCC3(CC2)Nc2ccc(C)c(C)c2-n2cccc23)cc1C | -25.5
CCS(=O)(=O)N1CC2CN(Cc3ccc[nH]3)CC2C1 (stereo unspecified) | 146.0
Cc1cccc(NC(=O)CN2CCC3(CC2)N=C(c2ccc(C)c(C)c2)C(=O)N3)c1 | -9.9
Cc1nc2ccccc2n1C(C)C(=O)O (stereo unspecified) | 12.0
O=C(Nc1cccc(C(F)(F)F)c1)N1CCSCC1 | -28.8
CCC(C(=O)NCCN1CCCC1)n1c2ccccc2c2cnn(C)c(=O)c21 (stereo unspecified) | 63.3
Cc1nccn1-c1ccccc1CNC(=O)c1cc(C(C)C)nn1C | -2.0
Cc1ccc(S(=O)(=O)Nc2ccc3c(c2)C(=O)N([C@H](C)CO)C[C@H](C)[C@@H](CN(C)S(=O)(=O)c2cccs2)OCCCC[C@@H](C)O3)cc1 | -46.6
COc1ccc2c(c1)NC1(CCN(C(=O)Cc3ccc(C)cc3)CC1)c1cccn1-2 | 11.7
C[C@@H]1CCCCO[C@@H](CN(C)Cc2ccc(Cl)c(Cl)c2)[C@H](C)CN([C@H](C)CO)C(=O)c2cc(NS(=O)(=O)c3cccs3)ccc2O1 | -53.9
COc1ccc(OCc2nn3c(-c4cccs4)nnc3s2)cc1 | -68.8
COc1ccc(-c2ccccc2[C@H]2[C@@H](C#N)N(C(=O)NC(C)C)[C@H]2CO)cc1 | -12.0
CCOc1ccc(NC(=O)CN2C(=O)C3C4CCC(C4)C3C2=O)cc1 (stereo unspecified) | 3.7
Clc1ccccc1Cn1nnc2c(Sc3nc4ccccc4s3)ncnc21 | 73.4
O=C(NC1CCc2[nH]c(=O)ccc2C1)c1ccnnc1 (stereo unspecified) | -38.9
COc1cc2c(cc1O)CC[C@@H]1[C@@H]2CC[C@]2(C)[C@@H](O)CC[C@@H]12 | -82.5*!
CC(C)(C)c1ccc(C(=O)NC(=O)Nc2cccnc2)s1 | 384.8

Screening results (PubChem)
